# Screens (PubChem)
# Sampled rows, rich in hits. Any-hit rate of the full collection: about 7.3%.
# SMN2 splice up = qHTS Assay for Enhancers of SMN2 Splice Variant Expression; HEK293 SMN2-luciferase splicing reporter, luminescence, 30-36 h; Potency, µM (highest dose often 46.1 µM), without a hit: at the highest dose activity change, positive = activation, most hits filed as activators; actives 2.8% (n = 210,000); note: % of control where 0% means no effect; nearly all actives have a fitted effect of over 55% in size
#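 HEK293 cells carry an SMN2 minigene-luciferase reporter in which exon 7 inclusion puts luciferase in frame. Cells were seeded at 2000 cells/well, attached for 10-12 hours, then exposed to compounds for 30-36 hours at 37C before ONE-Glo luminescence.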
# Luc counter = Counterscreen for Luciferase (Kinase-Glo TM) Inhibition; Kinase-Glo luciferase, ATP luminescence, 8 min; Potency, µM (titrated, usually from 38.3 µM), inactives show top-dose activity change, negative = inhibition, usual class: inhibitors; actives 0.28% (n = 200,000); note: % is set by controls: 0 for no effect and ±100 for the full control effect; nearly all actives have a fitted effect of over 60% in size
#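 Light output from Kinase-Glo luciferase with luciferin and 10 uM ATP in 50 mM imidazole pH 7.2, KCl, MgCl2, Tween 20, BSA; compound pin-delivered, 8-min ambient incubation, then luminescence read.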
# NPC1 promoter act = qHTS Assay for NPC1 Promoter Activators. Potency, µM (highest dose often 9.22 µM), for the others: at the top dose activation, most hits filed as activators. Huh7 NPC1 promoter luciferase reporter, 24 h. actives 2.4% (n = 320,000). AID 485313, 2010; note: % of control where 0% means no effect; nearly all actives have a fitted effect of over 60% in size
#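 Luminescence read-out of NPC1 promoter-driven luciferase in stably transfected Huh7 cells; compounds delivered in DMSO and left 24 h at 37C, 5% CO2, qHTS titration format.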
# Rab9 promoter act = qHTS Assay for Rab9 Promoter Activators; Huh7 Rab9 promoter-luciferase reporter, luminescence, 24 h; Potency, µM (top dose mostly 9.22 µM), inactives show at the highest dose activation, negative = inhibition, actives largely listed as activators; actives 2.8% (n = 320,000); note: % of control where 0% means no effect; nearly all actives have a fitted effect of over 60% in size
#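 Luciferase signal after 10 min detection reagent at ambient indicates Rab9 promoter upregulation; stably transfected Huh7 cells were treated 24 h with compound in DMSO at 37 °C, 5% CO2.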
# ELG1 genotox = qHTS screen for small molecules that induce genotoxicity in human embryonic kidney (HEK293T) cells expressing luciferase-tagged ELG1; HEK293T ELG1-luciferase reporter, luminescence, 16 h; Potency, µM (top dose mostly 46 µM), inactives show top-dose activity change, positive = activation, hits mostly activators; actives 1.3% (n = 330,000); AID 504466, 2011; note: % of control where 0% means no effect; nearly all actives have a fitted effect of over 60% in size
#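 Quantitative HTS format in 1536-well plates. HEK293T ELG1-luciferase reporter cells receive test compound and are incubated 16 hr at 37 °C, 5% CO2; ONE-Glo added, 30 min room temperature, then luminescence read.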
# FLuc counter = qHTS profiling assay for firefly luciferase inhibitor/activator using purifed enzyme and Km concentrations of substrates (counterscreen for miR-21 project). AID 588342, 2011. Potency, µM (titrated, usually from 57.5 µM), for the others: at the highest dose activity change, negative = inhibition, usual class: inhibitors. Luciferin 4-monooxygenase (Photinus pyralis), P08659. actives 6.9% (n = 360,000). purified FLuc, Km substrates, luminescence inhibition;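 note: plate controls were vehicle for no effect and reference inhibitor for full effect; nearly all actives have a fitted effect of over 55% in size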
# Target sequence (P08659 whole entry, looked up): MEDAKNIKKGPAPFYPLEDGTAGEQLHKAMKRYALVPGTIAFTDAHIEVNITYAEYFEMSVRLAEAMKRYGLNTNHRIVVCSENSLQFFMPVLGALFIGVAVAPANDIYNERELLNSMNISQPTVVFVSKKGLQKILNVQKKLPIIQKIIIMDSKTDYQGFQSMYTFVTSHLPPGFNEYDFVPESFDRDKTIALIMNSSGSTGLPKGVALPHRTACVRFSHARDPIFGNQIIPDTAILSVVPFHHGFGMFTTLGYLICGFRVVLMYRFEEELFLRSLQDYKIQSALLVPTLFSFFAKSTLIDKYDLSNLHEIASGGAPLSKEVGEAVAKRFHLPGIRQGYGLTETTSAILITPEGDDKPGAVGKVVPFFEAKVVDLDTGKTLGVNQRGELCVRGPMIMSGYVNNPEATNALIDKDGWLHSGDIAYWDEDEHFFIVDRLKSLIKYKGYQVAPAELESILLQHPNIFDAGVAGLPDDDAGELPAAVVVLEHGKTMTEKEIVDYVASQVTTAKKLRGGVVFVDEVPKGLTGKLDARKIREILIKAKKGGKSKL
#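 Purified P. pyralis luciferase (10nM final) with 10uM D-luciferin and 10uM ATP (Km levels) in 50mM Tris acetate pH 7.5, 10mM Mg acetate, 0.01% Tween-20, 0.05% BSA; qHTS 6-point titration, ~60 µM downward; luminescence read.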
# The depositor's hits bear a star; ? = inconclusive; · = no result shown; [ ] = remark or other dose. Calls come from the whole dose curve; as a rule, active = well fitted curve in the direction sought with a large enough effect; inconclusive = small, poorly fitted or top-dose-only effect, or another doubt; inactive = no such curve, though single readings can be large; an effect the other way counts as inactive or inconclusive. Potency is the fitted concentration of half-maximal effect.
SMILES,SMN2 splice up,Luc counter,NPC1 promoter act,Rab9 promoter act,ELG1 genotox,FLuc counter
Brc1ccccc1-n1nnc(-c2ccnc3ccccc23)n1,·,·,2%,19%,0%,17µM*
Cc1nc(C(C)NC(=O)c2cc(COc3ccc(C)c(C)c3)on2)c(C)s1 (stereo not drawn),·,·,2.8µM*,3.2µM*,?,9.5µM*
CN(Cc1ccsc1)C(=O)CCc1nnc(Cc2c[nH]c3ccccc23)o1,·,2%,-2%,-2%,3%,-13%
CC(=O)Nc1ccc(NC(=O)CCc2nc3cccnc3n2Cc2cccs2)cc1,-2%,·,·,·,·,-7%
Cc1ccc(CSc2nnc(C)c(=O)[nH]2)cc1,-6%,0%,-8%,-2%,11%,17µM*
O=C(CCCCl)Nc1nc(-c2ccc3c(c2)OCCO3)cs1,·,·,3.5µM*,3.2µM*,5.8µM*,11µM*
O=C(c1ccccc1)c1cc2ccccc2oc1=O,·,·,16%,13%,10%,-12%
Cc1cc(Cl)c2oc(C(=O)NCCC3CCCCO3)c(C)c2c1 (stereo not drawn),·,·,?,?,?,21µM*
O=C1C(C=NCCCN2CCCC2=O)=C(O)c2ccccc21,?,7%,?,?,18µM*,19µM*
COc1cc(/C=N/N(C)c2ccccc2)cc(Cl)c1O,3%,0%,24%,6%,12%,13µM*
Cc1cccc(-c2nc3c4ccccc4nc(NCc4ccccc4Cl)n3n2)c1,29%,·,·,·,·,?
COc1cccc(-c2nnc3sc(-c4ccc(C)cc4)nn23)c1,0%,0%,-3%,3%,-3%,-3%
CCCCNC(=O)c1cnc2sc(N3CCCCCC3)nn2c1=O,·,·,·,·,·,-1%
Cc1ccc(CN2CCSc3ccc(C(=O)Nc4cc(C)cc(C)c4)cc32)cc1,-16%,·,·,·,·,6%
Cc1ccc(NC(=O)c2ccc(OCC3CCCO3)cc2)cc1 (stereo not drawn),7.9µM*,-1%,2.2µM*,2.5µM*,?,6µM*
CCc1ccc(-c2nn(CC(=O)NCc3ccccc3)c3c2cnc2ccc(C)cc23)cc1,·,·,·,·,·,-1%
COc1ccc2c(c1)sc1nc(-c3ccccc3)cn12,0.4µM*,10µM*,-14%,?,?,0.034µM*
Nc1nc(NC(=O)c2ccccc2)nn1-c1ccccc1,?,0%,23%,28%,?,?
COc1ccc(CCNC(=O)CCc2c(C)nc3c(c(C)nn3-c3ccccc3)c2C)c(OC)c1,4%,·,·,·,·,2%
CCOC(=O)c1cc(-c2ccc(OC(F)F)cc2)nc2c1c(=O)[nH]c(=O)n2C,0%,-2%,-3%,-4%,6%,0%
CCc1ccc2nc(N3CCN(C(=O)C(C)(C)C)CC3)sc2c1,·,·,27%,22%,0%,15µM*
COc1ccc(OCc2cc(C(=O)N3CCCC(OC)C3)no2)c2ccccc12 (stereo not drawn),·,·,?,?,?,27µM*
COc1cc(/C=C2/N=C(c3ccccc3F)OC2=O)cc(Cl)c1OS(C)(=O)=O,19%,0%,-4%,-1%,-1%,8.5µM*
CN(C)c1ccc(NC(=O)N2CCOCC2)cc1,?,-18%,7%,9%,15%,24µM*
CCN(CC)c1ccc(CN2CCC(C(=O)NCc3ccc(C)cc3)CC2)cc1,·,-2%,0%,12%,3%,24µM*
SMILES,SMN2 splice up,Luc counter,NPC1 promoter act,Rab9 promoter act,ELG1 genotox,FLuc counter
Cc1cccc(-n2ncc3c(N4CC(C)CC(C)C4)ncnc32)c1 (stereo not drawn),?,0%,2.2µM*,1.6µM*,2.6µM*,5.4µM*
CCC(C)c1ccc(NC(=O)N2CCOCC2)cc1 (stereo not drawn),·,·,2.5µM*,2.5µM*,?,15µM*
COc1ccc(-c2cn3ccc4ccccc4c3n2)cc1,3.2µM*,-23%,?,?,1.2µM*,0.95µM*
Cc1cc(C)n(CC(=O)N/N=C/c2ccc([N+](=O)[O-])s2)n1,-91%,1%,0%,-1%,-16%,4%
O=C(O)CCC(=O)N1CCN(c2ccc(C(=O)c3ccc(F)cc3)cc2)CC1,-14%,-1%,-1%,1%,-1%,?
COc1ccccc1C(=O)Nc1ccc(Br)cc1C,·,0%,?,?,10%,17µM*
COc1ccc(NC(=O)Cn2ccn(Cc3ccccc3)c(=O)c2=O)cc1Cl,·,·,·,·,·,-6%
CCOC(=O)CNC(=O)O[C@@H]1Cc2cc(OC)ccc2O[C@H]1c1cccc(OC)c1,20%,-1%,·,·,·,·
COC1=C/C(=C/c2c(N)n3c(nc2=O)sc2cc(S(C)(=O)=O)ccc23)C=CC1=O,·,·,-1%,27%,4%,9.5µM*
CCOC(=O)N1CCN(c2ccc(C(C)=O)cc2F)CC1,-6%,-2%,2%,5%,0%,-21%
Cc1ccc2oc(C(=O)N(C)Cc3ccc(C)o3)c(C)c2c1,·,·,9%,12%,12%,27µM*
COc1ccc(NC(=O)c2cc(F)cc(F)c2)cc1Cl,?,-7%,?,?,?,?
CN(C)c1ccc(C=Nc2ccccc2)cc1,-8%,1%,-1%,1%,-1%,0.43µM*
CCOC(=O)C1CCN(C(=O)c2cc(-c3ccncc3)nc3ccccc23)CC1,·,·,0%,-4%,-4%,-12%
Cc1ccc(Cl)cc1Nc1nc(-c2sc(NC(=O)c3ccco3)nc2C)cs1,-77%,7%,-13%,-15%,-3%,0%
NC(=O)CNc1ncc(C(F)(F)F)cc1Cl,5%,0%,-4%,-4%,6%,2%
COCCCNC(=O)C1CCN(c2nc3ccc(C)cc3[nH]2)CC1,·,·,·,·,·,1%
COc1ccc(Cl)cc1NC(=O)Cn1nnc2sc(-c3ccccc3)cc2c1=O,-2%,·,·,·,·,-20%
Cc1cc2nc(-c3ccc(SCC(=O)Nc4ccc(S(=O)(=O)N5CCCC5)cc4)nc3)[nH]c2cc1C,13µM*,-21%,2.5µM*,2µM*,?,0.3µM*
COc1cccc(C(=O)Nc2ccc(NC(=O)c3ccco3)nc2)c1,?,-7%,?,4.5µM*,19%,21µM*
